# Several values for one entry are separate records, joined by “and”; a condition that tells them apart may be missing. Identical values can stand only once. Records with an inconclusive call do not appear. Activity calls are given as the source filed them. Calls come from the whole dose curve; as a rule, active = well fitted curve in the direction sought with a large enough effect; inconclusive = small, poorly fitted or top-dose-only effect, or effect the other way; inactive = flat fitted curve, though single readings scatter.
# Assay: Total Fluorescence Confirmation Counterscreen for Inhibitors of the Interaction of Thyroid Hormone Receptor and Steroid Receptor Coregulator 2, Fluorescein Fluoroprobe
# Settings: TRbeta/SRC2-fluorescein mix, total fluorescence interference; series mostly up to 92.2 µM; total fluorescence change, positive = fluorescent: at the top concentration
# Text: NIH Molecular Libraries Probe Production Network [MLPCN] NIH Chemical Genomics Center [NCGC] MLPCN Grant: DK058080 Assay Provider: R. Kip Guy, St. Jude Children's Research Hospital NCGC Assay Overview: Thyroid receptor (TR) regulates many homeostatic processes including basal metabolism, cardiovascular function, body weight, and lipid trafficking. TR modulators are potential therapeutics for obesity and hyperlipidemias but current thyroid analogs have undesirable side effects, particularly cardiac stimulation. To identify inhibitors that specifically prevent the interaction of TR with the steroid receptor coregulator 2 (SRC2), a fluorescence polarization assay was screened (Arnold et al., 2006). This assay detects interaction of the ligand-binding domain of human TRbeta with a fluorescein labeled SRC2 peptide, corresponding to a 20 amino acid region of the nuclear receptor interaction domain. Total fluorescence (555 nm excitation and 632 nm emission) was measured to identify potential fluorescent and light absorbing compounds. Such compounds may be artifacts that interfere with the fluorescence polarization assay. This assay is a confirmation assay for AID 1479. Arnold, L. A.; Estebanez-Perpina, E.; Togashi, M.; Shelat, A.; Ocasio, C. A.; McReynolds, A. C.; Nguyen, P.; Baxter, J. D.; Fletterick, R. J.; Webb, P.; Guy, R. K. A high-throughput screening method to identify small molecule inhibitors of thyroid hormone receptor coactivator binding. Sci STKE 2006, p 13.
# NCGC Assay Protocol Summary: For screening, 5 uL/well 0.6 uM TRbeta and 20 nM SRC2 Fluorescein in protein buffer (20mM Tris hydrochloride, 100mM NaCl, 10% glycerol, 1mM EDTA, 0.01% NP-40, 1mM DTT, 1uM T3 and 5% DMSO) was dispensed into black solid 1536-well plates (Grenier) using a solenoid-based dispenser. Following transfer of 23 nL compound or DMSO vehicle by a pin tool, the plates were centrifuged 15 s at 1000 RPM and incubated 5 hr at ambient temperature. The plates were read by an Envision (Perkin Elmer) to detect fluorescence polarization of SRC2 Fluorescein (480 nm excitation and 535 nm emission). Data were normalized to unbound (all components except TRbeta) and bound SRC2 Fluorescein controls. Total fluorescence (TF) was calculated as follows: TF = S + 2P where S and P are fluorescence readings in the parallel and perpendicular channels, respectively. In this assay, we provide % activity data for each concentration as well as potencies for the active compounds.
SMILES,"total fluorescence change, positive = fluorescent",Potency
C=CCNC(=O)/C(C#N)=C/c1c(C)nn(-c2ccc(Cl)cc2)c1Cl,-6.6% (inactive),
CN1c2ccccc2C(C)(C)C12C=Nc1c(ccc3ccccc13)O2 (stereo not given),8.98% (inactive),
Cc1[nH][nH]c(=O)c1C(c1ccc(-c2ccccc2C(=O)O)o1)c1c(C)[nH][nH]c1=O,24.3% (inactive),
CC1=NN(c2ccc(F)cc2)C(=O)C1C(c1cccc(O)c1)c1c(C)[nH]n(-c2ccc(F)cc2)c1=O (stereo not given),23.1% (inactive),
O=C(O)C1C2C=CC(O2)C1C(=O)Nc1ccc(S(=O)(=O)N2CCc3ccccc32)cc1 (stereo not given),3.65% [at 11.6 µM] (inactive),
COC(=O)c1ccccc1-c1ccc(C(c2c(C)[nH][nH]c2=O)c2c(C)[nH][nH]c2=O)o1,15.2% [at 5.76 µM] (inactive),
COc1ccc(-c2nc(CS(=O)CC(=O)NCc3ccccn3)c(C)o2)cc1 (stereo not given),,39.8 µM [fluorescent] (active)
CCCc1cc(=O)[nH]c(=S)[nH]1,-2.07% (inactive),
COc1ccc2c(c1)-c1nc(/N=C/c3c(O)ccc4ccccc34)sc1CC2,29.6% [at 5.76 µM] (inactive),
COc1ccc(CN2C(=O)Cc3c2nc(N)c2c(N)nc(N4CCCCC4)c(C#N)c32)cc1,28.9% (inactive),
Cc1cccc(Cn2c(C(=O)OC(C)C)cc3c2ccn3C)c1,8.18% [at 5.76 µM] (inactive),
Cc1nnc(SCC(=O)Nc2ccc(N(C)C)cc2)[nH]c1=O,-3.74% [at 184 µM] (inactive),
COc1ccc(C(=O)/C=C/Nc2ccc(S(=O)(=O)Nc3ncccn3)cc2)cc1,8.87% [at 0.0112 µM] (inactive),
Cc1ccc(OC(=S)Nc2ccc(O)cc2)cc1,-8.24% (inactive),
CCOc1cc(N2CCOCC2)c(OCC)cc1NC(C)C(=O)N1CCN(CC)CC1 (stereo not given),10.4% [at 11.6 µM] (inactive),
CCOc1ccc(C2=Cc3cc(OC)c(OC)cc3C(=C(Cl)Cl)O2)cc1,-2.95% (inactive),
CC1(C)C(N(O)C(=O)Nc2ccc(Cl)cc2)N(c2ccc(Cl)cc2)C(=O)N1CC(=O)NN (stereo not given),17.6% [at 11.6 µM] (inactive),
Cc1cc2ccccc2n1CCNC(=O)C(C)Oc1ccccc1 (stereo not given),-0.272% [at 46.3 µM] (inactive),
O=c1cc(C23CC4CC(CC(C4)C2)C3)[nH][nH]1,17.9% (inactive),
Cc1cccc(S(=O)(=O)c2cn(Cc3ccccc3)c3cc(N4CCC(C)CC4)c(F)cc3c2=O)c1,-8.82% [at 184 µM] (inactive),

SMILES,"total fluorescence change, positive = fluorescent",Potency
CCOc1ccc(NC(=O)C(c2ccccn2)N(C(=O)CCl)c2ccc(F)cc2)cc1 (stereo not given),17.5% [at 5.76 µM] (inactive),
O=C(Nc1nc2ccc(Cl)cc2s1)c1ccc(N2CCCCC2)c([N+](=O)[O-])c1,1.47% (inactive),
CN1CCc2ccc3c4c2[C@]1(C)Cc1cccc(c1-4)OCO3,,100 µM [fluorescent] (active)
Nc1cccnc1Sc1cc(Cl)c(Cl)cc1Cl,-17.1% (inactive),
Cc1ccc(-c2nc(S(=O)(=O)c3ccc(F)cc3)c(SCC(=O)NCC3CCCO3)o2)cc1 (stereo not given),21.4% [at 46.3 µM] (inactive),
Cc1nc2ccccc2n2c(O)c(CC(=O)O)cc12,,12.6 µM [fluorescent] (active)
COc1cc(C(c2c(C)[nH][nH]c2=O)c2c(C)[nH][nH]c2=O)ccc1OC(=O)c1cccc(C)c1,3.7% [at 184 µM] (inactive),
COc1cc(NCCCC(C)N)c2ncccc2c1 (stereo not given),-9.55% [at 11.6 µM] (inactive),
O=C(NNc1cc(N2CCOCC2)nc(N2CCOCC2)n1)c1ccc([N+](=O)[O-])cc1,19.9% [at 11.6 µM] (inactive),
Cc1ccccc1Nc1cc2ccccc2c(=O)[nH]1,,25.1 µM [fluorescent] (active) and 44.7 µM [fluorescent] (active)
CC(=O)c1cccc(NC(=O)COC(=O)c2ccc(S(C)(=O)=O)c([N+](=O)[O-])c2)c1,9.6% [at 11.6 µM] (inactive),
Cc1ccc2c(CC(=O)Nc3c(C(=O)c4ccc(F)cc4)oc4ccccc34)coc2c1C,-8.94% [at 184 µM] (inactive),
Cc1nc2c3cc(F)ccc3n(Cc3ccccc3F)c2s1,-1.48% [at 46.3 µM] (inactive),
Cn1c(-c2ccc(=O)[nH]c2)nc2ccccc21,2.71% (inactive),
CCC(NC(=O)Nc1ccc(O)cc1)(C(F)(F)F)C(F)(F)F,5.98% (inactive),
CCCCOc1ccc(C(=O)CCN2CCOCC2)cc1,-10.9% (inactive),
COC(=O)/C(=C/Nc1ccc(O)cc1)[N+](=O)[O-],0.349% [at 5.76 µM] (inactive),
Nc1cc(-c2ccncc2)c[nH]c1=O,,inactive
Cc1cc(C)cc(OCC(=O)NCCc2nc3ccccc3[nH]2)c1,1.64% [at 184 µM] (inactive),
Nc1cc(-c2ccccc2)c[nH]c1=O,,39.8 µM [fluorescent] (active)
